Composite z-score and z-score data for five molecules are collected here from PubChem BioAssay.

Assay [1] has as its system Plasmodium falciparum Sir2 (PF13_0152, Sir2A). Kind of assay: Plasmodium falciparum Sir2A binding compounds – biochemical, small-molecule microarray, 635 nm fluorescence, primary screen (AID 1098).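 Also: score merges spot fluorescence intensity with its signal-to-noise ratio.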 Conditions: fluorescence 635 nm, higher = more signal.
The nature of assay [2]: probe aDKK1 binding to arrayed compounds – biochemical, biotinylated probe, 635/667 nm fluorescence, primary screen (AID 1099).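 Also: score merges 667nm spot fluorescence with signal to noise across triplicate slides.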 Conditions: small-molecule microarray, higher = more signal.
Assay [3] is described as follows: probe aCHRDL2 binding to arrayed compounds – biochemical, biotinylated probe, 635/667 nm fluorescence, primary screen (AID 1100). Conditions: small-molecule microarray, higher = more signal.
A short description of assay [4]: change in splice reporter luminescence, either direction, cell-based, HEK293, spliceosome inhibition project, primary screen (AID 1101).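 Also: HEK293 cells carrying a splicing-competent luciferase reporter gene; test concentration not given here.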 Conditions: HEK293 splicing luciferase reporter, 24 h, higher = more signal, called active from +8 up or from −8 down. A general note: In a reporter assay the amount or activity of a reporter protein is the signal.
The target of assay [5] is Fibroblast growth factor 10 (Homo sapiens) (UniProt O15520). Kind of assay: compounds binding fibroblast growth factor 10 – biochemical, small-molecule microarray, 635 nm fluorescence, primary screen (AID 1102). Conditions: FGF10 binding, fluorescence 635 nm, higher = more signal.
The subject of assay [6] is glycogen synthase kinase-3 (GSK3A per assay name; protocol says GSK3B). The experiment in a line: compounds binding glycogen synthase kinase-3 – biochemical, small-molecule microarray, 635 nm fluorescence, GSK3A, primary screen (AID 1103). Also: the record names both GSK3A and GSK3B. Conditions: fluorescence 635 nm, higher = more signal.
Assay [7] concerns the target Epidermal growth factor receptor (Homo sapiens) (UniProt P00533). Kind of assay: compounds binding epidermal growth factor receptor – biochemical, small-molecule microarray, 635 nm fluorescence, primary screen (AID 1104).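 Also: score merges 667 nm emission intensity with spot signal to noise over triplicate slides.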 Conditions: EGFR binding, higher = more signal.
The target in assay [8] is Follistatin-related protein 3 (Homo sapiens) (UniProt O95633). The experiment in a line: compounds binding follistatin-related protein 3 – biochemical, small-molecule microarray, 635 nm fluorescence, primary screen (AID 1105).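 Also: score merges emission near 667 nm and signal to noise per printed spot across three slides.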 Conditions: FSTL3 binding, higher = more signal.
Assay [9] concerns the target Dickkopf-related protein 1 (Homo sapiens) (UniProt O94907). Kind of assay: small molecules binding DKK1 protein – biochemical, small-molecule microarray, 635 nm fluorescence scan, primary screen (AID 1106).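 Also: score merges emission near 667 nm with signal to noise over three replicate slides.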 Conditions: higher = more signal.
In assay [10] the test system is Inhibin beta A chain (activin A). The experiment in a line: small molecules binding activin A – biochemical, small-molecule microarray, 635 nm fluorescence scan, primary screen (AID 1107).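 Also: mouse activin A protein probed at 4.33 µg/mL on printed slides; score merges bound-protein fluorescence near 667 nm with spot signal-to-noise.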 Conditions: INHBA, higher = more signal.
Assay [11] deals with Human papillomavirus type 1a protein E7 (residues 44-93). Kind of assay: small molecules binding HPV E7 44-93 – biochemical, small-molecule microarray, residues 44-93, 635 nm fluorescence, primary screen (AID 1108).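 Also: E7 fragment applied at 1 µg/mL in TBST for 1 h at 4 C; score combines spot fluorescence with its signal to noise ratio.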 Conditions: fluorescence 635 nm, higher = more signal.
Assay [12] can be described thus: hepatitis C replication reporter changes, two-sided – Huh7 cells, luciferase reporter, HCV replication inhibitor project, primary screen (AID 1109).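 Also: huh7 hepatoma cells harbouring a luciferase neomycin HCV replicon reporter; luciferase luminescence as measure of HCV replicon replication; test concentration not given here.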 Conditions: Huh7 HCV replicon luciferase reporter, 48 h; higher = more signal.
Assay [13] addresses Left-right determination factor 2 (Homo sapiens) (UniProt O00292). Kind of assay: small molecules binding LEFTY2 protein – biochemical, small-molecule microarray, 635 nm fluorescence scan, primary screen (AID 1110). Conditions: higher = more signal.
The target in assay [14] is Calmodulin-1 (Homo sapiens) (UniProt P0DP23). The experiment in a line: small molecules binding calmodulin-1 with EGTA – biochemical, small-molecule microarray, Cy5-labelled CALM1, profiling panel (AID 1111).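 Also: labelled calmodulin applied in Tris saline Tween buffer holding calcium plus EGTA and DTT.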 Conditions: Cy5-CALM1 binding fluorescence, higher = more signal.
Assay [15] has the same target. Kind of assay: small molecules binding Ca-loaded calmodulin-1 – biochemical, small-molecule microarray, Cy5-labelled CALM1, plus calcium, artefact control for SMM control-protein annotation, profiling panel (AID 1112).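 Also: score merges spot fluorescence with signal to noise from triplicate slides.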 Conditions: Cy5-CALM1 binding fluorescence, higher = more signal.
Assay [16] is described as follows: probe aWnt5a binding to arrayed compounds – biochemical, biotinylated probe, 635/667 nm fluorescence, primary screen (AID 1113).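 Also: score merges 667 nm fluorescence intensity with signal-to-noise per printed feature.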 Conditions: small-molecule microarray, higher = more signal.
Assay [17] is described as follows: probe aShh binding to arrayed compounds – biochemical, biotinylated probe, 635/667 nm fluorescence, primary screen (AID 1114).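 Also: probe is biotin-labelled aShh protein from a stem cell growth factor screen; measures binding of labelled protein to compounds printed on the slide; score merges feature fluorescence at 667 nm with signal-to-noise.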 Conditions: small-molecule microarray, higher = more signal.
Assay [18] in a line: probe aNog binding to arrayed compounds – biochemical, biotinylated probe, 635/667 nm fluorescence, primary screen (AID 1115).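 Also: probe is biotinylated aNog protein used at 0.15 µg/mL for 1 h at 4 C; z-score combines 667 nm fluorescence of each spot with its signal to noise.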 Conditions: small-molecule microarray, higher = more signal.
Assay [19] deals with Torsin-1A-interacting protein 1 (Homo sapiens) (UniProt Q5JTV8). Kind of assay: compound microarray binding of lysate hLAP1 – cell lysate, small-molecule microarray, COS7 lysate, 635/667 nm fluorescence, primary screen (AID 1116). Conditions: 635 nm fluorescence, higher = more signal.
The target in assay [20] is Alpha-bungarotoxin (Bungarus multicinctus) (UniProt P60615). Kind of assay: compounds binding labelled alpha-BTX control protein – biochemical, small-molecule microarray, Alexa647 label, 635/667 nm fluorescence, artefact control for SMM control protein annotation, profiling panel (AID 1117). Conditions: alpha-BTX-A647 binding fluorescence, higher = more signal.

The structures appear in SMILES notation. Calls of active or inactive are those of the source.

Chain of Alpha-bungarotoxin (Bungarus multicinctus) (P60615 whole entry, looked up): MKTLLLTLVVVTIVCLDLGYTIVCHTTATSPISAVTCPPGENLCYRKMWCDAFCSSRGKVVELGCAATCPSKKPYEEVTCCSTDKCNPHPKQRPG
Chain of Torsin-1A-interacting protein 1 (Homo sapiens) (Q5JTV8 whole entry, looked up): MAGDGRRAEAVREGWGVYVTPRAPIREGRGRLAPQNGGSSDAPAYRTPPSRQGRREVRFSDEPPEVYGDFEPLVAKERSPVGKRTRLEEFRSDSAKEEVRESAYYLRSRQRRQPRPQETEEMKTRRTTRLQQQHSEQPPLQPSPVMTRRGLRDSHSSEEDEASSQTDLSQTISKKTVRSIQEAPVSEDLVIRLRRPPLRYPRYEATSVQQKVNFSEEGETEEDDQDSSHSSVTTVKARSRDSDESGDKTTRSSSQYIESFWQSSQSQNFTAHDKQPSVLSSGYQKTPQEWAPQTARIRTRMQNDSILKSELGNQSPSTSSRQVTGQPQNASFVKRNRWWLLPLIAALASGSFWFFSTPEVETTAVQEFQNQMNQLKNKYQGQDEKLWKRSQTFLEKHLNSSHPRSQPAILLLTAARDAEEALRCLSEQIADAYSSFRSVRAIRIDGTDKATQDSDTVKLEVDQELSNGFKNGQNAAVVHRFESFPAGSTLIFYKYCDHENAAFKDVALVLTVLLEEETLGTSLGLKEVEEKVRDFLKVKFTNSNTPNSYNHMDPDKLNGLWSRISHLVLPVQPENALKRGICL
Chain of Follistatin-related protein 3 (Homo sapiens) (O95633 whole entry, looked up): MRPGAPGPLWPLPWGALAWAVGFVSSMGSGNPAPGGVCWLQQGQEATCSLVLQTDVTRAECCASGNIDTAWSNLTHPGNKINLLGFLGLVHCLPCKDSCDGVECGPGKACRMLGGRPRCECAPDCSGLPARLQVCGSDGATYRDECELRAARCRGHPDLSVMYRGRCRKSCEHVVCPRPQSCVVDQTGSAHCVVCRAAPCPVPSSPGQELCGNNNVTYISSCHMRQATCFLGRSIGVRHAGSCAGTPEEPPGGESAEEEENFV
Chain of Dickkopf-related protein 1 (Homo sapiens) (O94907 whole entry, looked up): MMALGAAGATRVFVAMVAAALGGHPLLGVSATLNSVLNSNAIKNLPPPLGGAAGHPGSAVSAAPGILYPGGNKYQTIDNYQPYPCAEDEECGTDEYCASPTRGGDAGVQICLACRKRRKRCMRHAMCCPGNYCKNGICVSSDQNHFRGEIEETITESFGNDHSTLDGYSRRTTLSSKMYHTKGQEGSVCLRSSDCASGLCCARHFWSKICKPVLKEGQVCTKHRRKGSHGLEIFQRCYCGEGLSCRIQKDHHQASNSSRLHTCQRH
Chain of Left-right determination factor 2 (Homo sapiens) (O00292 whole entry, looked up): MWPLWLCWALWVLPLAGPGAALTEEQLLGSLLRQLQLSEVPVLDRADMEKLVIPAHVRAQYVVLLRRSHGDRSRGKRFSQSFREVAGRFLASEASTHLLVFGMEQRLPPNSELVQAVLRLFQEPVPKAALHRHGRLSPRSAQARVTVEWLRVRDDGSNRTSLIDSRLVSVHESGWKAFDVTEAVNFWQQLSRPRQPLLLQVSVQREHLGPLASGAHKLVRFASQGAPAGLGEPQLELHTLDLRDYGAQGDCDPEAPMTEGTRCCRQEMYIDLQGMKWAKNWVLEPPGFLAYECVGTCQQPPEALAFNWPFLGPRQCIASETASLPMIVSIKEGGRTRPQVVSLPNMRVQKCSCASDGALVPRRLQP
Chain of Epidermal growth factor receptor (Homo sapiens) (P00533 whole entry, looked up): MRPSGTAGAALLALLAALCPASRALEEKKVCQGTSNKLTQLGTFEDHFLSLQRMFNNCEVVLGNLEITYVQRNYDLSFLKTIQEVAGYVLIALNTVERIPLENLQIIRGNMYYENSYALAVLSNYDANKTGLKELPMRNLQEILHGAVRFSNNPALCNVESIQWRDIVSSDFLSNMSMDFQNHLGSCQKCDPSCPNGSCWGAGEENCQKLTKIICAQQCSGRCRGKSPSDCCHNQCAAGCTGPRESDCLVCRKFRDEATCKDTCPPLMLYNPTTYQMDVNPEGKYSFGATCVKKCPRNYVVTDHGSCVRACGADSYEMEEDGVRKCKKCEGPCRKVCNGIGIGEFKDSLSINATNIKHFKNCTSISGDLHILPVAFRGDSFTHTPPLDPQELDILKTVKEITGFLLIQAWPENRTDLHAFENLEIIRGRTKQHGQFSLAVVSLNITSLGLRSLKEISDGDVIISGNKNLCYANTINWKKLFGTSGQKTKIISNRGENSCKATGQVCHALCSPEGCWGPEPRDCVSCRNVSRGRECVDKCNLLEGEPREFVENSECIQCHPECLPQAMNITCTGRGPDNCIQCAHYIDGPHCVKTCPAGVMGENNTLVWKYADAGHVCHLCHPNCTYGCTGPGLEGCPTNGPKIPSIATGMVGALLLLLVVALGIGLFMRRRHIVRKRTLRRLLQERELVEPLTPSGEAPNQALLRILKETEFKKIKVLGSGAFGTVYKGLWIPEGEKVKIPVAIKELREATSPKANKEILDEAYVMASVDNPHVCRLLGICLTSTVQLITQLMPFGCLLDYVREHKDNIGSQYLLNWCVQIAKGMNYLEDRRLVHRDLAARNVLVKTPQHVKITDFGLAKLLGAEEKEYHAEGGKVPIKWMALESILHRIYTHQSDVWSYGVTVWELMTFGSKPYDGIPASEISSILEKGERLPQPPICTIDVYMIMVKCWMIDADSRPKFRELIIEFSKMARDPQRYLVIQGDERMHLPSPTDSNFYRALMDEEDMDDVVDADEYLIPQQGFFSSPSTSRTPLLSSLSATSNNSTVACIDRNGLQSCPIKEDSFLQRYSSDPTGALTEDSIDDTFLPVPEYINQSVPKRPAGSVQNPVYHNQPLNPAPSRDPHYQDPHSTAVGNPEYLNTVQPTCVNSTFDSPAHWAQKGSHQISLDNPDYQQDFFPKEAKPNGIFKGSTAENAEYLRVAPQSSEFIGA
Chain of Fibroblast growth factor 10 (Homo sapiens) (O15520 whole entry, looked up): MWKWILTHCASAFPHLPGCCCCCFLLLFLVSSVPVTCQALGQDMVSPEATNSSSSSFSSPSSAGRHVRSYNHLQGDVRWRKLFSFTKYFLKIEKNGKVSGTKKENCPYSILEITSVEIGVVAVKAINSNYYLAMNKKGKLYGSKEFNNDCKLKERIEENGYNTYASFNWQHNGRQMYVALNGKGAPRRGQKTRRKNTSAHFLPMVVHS

In the case of `O=C1O[C@@H](c2ccccc2)[C@@H](c2ccccc2)N2[C@@H](c3ccc(O)cc3)[C@]3(C(=O)Nc4ccc(C#CC5(O)CCCCCC5)cc43)[C@@H](C(=O)NC[C@H](O)c3ccccc3)[C@H]12`, the composite z-score is 1.29 in assay [1]; -0.171 in assay [2]; 0.467 in [3]; -0.174 in [5]; 0.791 in [6]; -0.568 in [7]. Moreover, the composite z-score in [8] is -0.442; in [9] it was -0.505; in [10], -0.357; in assay [11] it was 1.39; in assay [13] it was -0.817; in assay [14], 0.122. Besides, the composite z-score in [15] was 0.208; in [16], -0.0276; in assay [17], -0.138; in [18], 0.0841; in [19] it was 1.15; in assay [20] it was 0.203. The results for the z-score in [4] and in assay [12] were -0.55 (inactive) and -0.737, respectively.
Turning to `O=C1C=C(c2ccccc2)C(=O)c2ccc([C@H]3Oc4ccccc4S(=O)(=O)N4CCC[C@@H]34)cc21`, the composite z-score in [1] is -0.186; in assay [2] it was -0.39; in assay [3] it was -0.6; in [5], -0.101; in [6] it was -0.191; in assay [7] it was 0.496. Further, the composite z-score was -0.266 in assay [8]; 0.714 in [9]; 1.04 in assay [10]; -1.08 in assay [11]; -0.272 in assay [13]; -0.623 in assay [14]. In addition, the composite z-score was -0.351 in assay [15]; -0.172 in [16]; -0.117 in assay [17]; -0.23 in assay [18]; -0.239 in assay [19]; -0.0257 in assay [20]. For the same molecule, the z-score in assay [4] was 0.781 (inactive); in assay [12], -4.28.
For `NC(=O)NCC#Cc1ccc2c(c1)[C@]1(C(=O)N2)[C@H](C(=O)O)[C@H]2C(=O)O[C@H](c3ccccc3)[C@H](c3ccccc3)N2[C@@H]1c1ccc(OCCO)cc1`, the composite z-score was 1.49 in assay [1]; 0.0638 in [2]; 0.799 in assay [3]; 0.261 in assay [5]; -0.547 in assay [6]; -0.03 in assay [7]. In addition, the composite z-score in [8] is 0.582; in assay [9], 0.158; in assay [10], 0.882; in assay [11], 1.05; in assay [13] it was -0.288; in assay [14], 0.382. In addition, the composite z-score was 0.117 in assay [15]; 0.0077 in assay [16]; 0.13 in [17]; -0.265 in assay [18]; 0.324 in assay [19]; 2.01 in assay [20]. The z-score in [4] is -0.253 (inactive); in assay [12], -0.327.
Turning to `C=CCN1Cc2ccccc2[C@H]2OC(c3ccc(OCCCO)cc3)=N[C@@]2(CC=C)C1=O`, the composite z-score is 0.911 in assay [1]; 0.406 in assay [2]; 1.09 in assay [3]; 1.4 in [5]; 1.28 in assay [6]; 0.901 in [7]. The composite z-score in assay [8] worked out at 1.42; in assay [9], 1.67; in [10] it was 1.39; in [11] it was 1.46; in assay [13], 0.725; in assay [14], 3.19. Further, the composite z-score in [15] was 1.43; in assay [16], -0.0478; in assay [17] it was 0.14; in assay [18], -0.44; in assay [19] it was -0.0689; in assay [20], 1.36. For the same molecule, the values for the z-score in assay [4] and in assay [12] were -0.308 (inactive) and -1.74, respectively.
For `C=CC[C@@]1(C(=O)N2CCOCC2)N=C(c2ccc(OCCCO)cc2)O[C@@H]1c1ccccc1CN=[N+]=[N-]`, the composite z-score turned out to be 0.706 in assay [1]; 0.906 in assay [2]; 1.18 in assay [3]; 1.48 in assay [5]; 1.32 in [6]; 0.749 in [7]. In addition, the composite z-score in assay [8] was determined as 1.05; in assay [9], 0.472; in assay [10] it was 1.34; in assay [11], 1.44; in [13] it was 0.898; in assay [14], 1.9. Moreover, the composite z-score in assay [15] was 0.365; in assay [16], 0.0998; in assay [17], 0.191; in assay [18], -0.333; in assay [19], 1.72; in assay [20] it was 0.943. In addition, the z-score in assay [4] is 1.02 (inactive); in assay [12], -2.04.
